From PubChem
Rpn11 inh: Rpn11 (human) deubiquitinase inhibition. O00487. human 26S proteasome, Ub4-pepOG fluorescence polarization; 20S core pre-blocked with epoxomicin. inhibition, % at 20 µM. 360,000 compounds, 0.59% hits;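 active means inhibition at 20 µM, scaled to each plate's controls, above about 33%, limit read from the data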
Target sequence (O00487 whole entry, looked up): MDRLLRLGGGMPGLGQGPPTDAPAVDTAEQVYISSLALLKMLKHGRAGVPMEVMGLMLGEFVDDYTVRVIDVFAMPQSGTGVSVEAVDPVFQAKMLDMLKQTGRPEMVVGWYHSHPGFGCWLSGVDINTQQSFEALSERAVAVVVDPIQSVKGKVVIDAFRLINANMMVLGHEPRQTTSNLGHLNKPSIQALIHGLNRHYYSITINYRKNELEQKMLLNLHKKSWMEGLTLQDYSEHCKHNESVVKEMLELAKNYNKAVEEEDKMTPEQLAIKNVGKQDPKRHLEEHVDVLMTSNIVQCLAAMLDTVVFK
TPT1 inhibitor: C. albicans TPT1 enzyme inhibition; recombinant caTPT1, FP RNA substrate dephosphorylation; inhibition, % at 5 µM; 300,000 compounds, 0.81% hits;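 active means inhibition above the mean of all tested compounds plus 3 SD, set per screening campaign, cut at about 24% in these data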;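 further: plate controls were DMSO alone for no effect and ferristatin control at 100 nM for full effect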
EBNA-1 inh: blocks EBNA-1 binding to DNA; EBNA-1 DNA binding, fluorescence polarization; inhibition, % at 14.8 µM; 300,000 compounds, 0.34% hits; AID 1950; in the data active means inhibition above about 28%
dFosB act-1: activators of mouse delta FosB homodimer. AID 493131. P13346. activation, % at 25 µM. 340,000 compounds, 0.99% hits. purified delta FosB, TAMRA-CDK5 oligo fluorescence polarization; percent of positive-control signal above neutral wells;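 active means mean activation above about 17%, with every replicate also reaching it, limit read from the data, passing the limit was not always enough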
Target sequence (P13346 whole entry, looked up): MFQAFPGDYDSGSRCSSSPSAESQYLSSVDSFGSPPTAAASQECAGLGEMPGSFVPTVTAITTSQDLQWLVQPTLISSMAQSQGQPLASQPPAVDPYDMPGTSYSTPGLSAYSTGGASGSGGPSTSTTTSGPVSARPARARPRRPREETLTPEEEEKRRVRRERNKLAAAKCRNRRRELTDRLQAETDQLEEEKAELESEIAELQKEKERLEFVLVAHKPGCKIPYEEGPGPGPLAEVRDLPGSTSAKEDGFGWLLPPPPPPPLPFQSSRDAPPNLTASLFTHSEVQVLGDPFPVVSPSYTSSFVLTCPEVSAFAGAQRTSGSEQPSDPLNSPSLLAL
ZTA DNA inh: blocks Epstein-Barr virus ZTA, an EBNA-1 counter-screen | inhibition, % at 11 µM | ZTA-DNA binding, fluorescence polarization | AID 2234 | 320,000 compounds, 0.15% hits; in the data active means inhibition above about 33%
NR3A LBD binder: modulates the human NR3A ligand-binding domain; Tm shift relative to glycine control, % at 25 µM; AID 1259313; NR3A LBD differential scanning fluorimetry, Tm shift; 0% = protein alone, 100% = glycine-bound protein; 340,000 compounds, 2.5% hits;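 active means melting temperature shift of at least 10% of the positive control shift, at one fixed dose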
EBNA-1 confirm: EBNA-1 (EBV) inhibition, confirmation; shares compounds with EBNA-1 inh; Recombinant EBNA-1 DBD, Cy5-DNA fluorescence polarization; inhibition, % at 14.8 µM; 830 compounds, 35% hits;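 active means mean inhibition across replicates above a set limit taken from the earlier primary screen, cut at about 28% in these data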;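 further: plate controls were EBNA-1 protein with DMSO for no effect and wells lacking EBNA-1 for full effect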
ZTA counter trip: blocks Epstein-Barr virus ZTA in triplicate, EBNA-1 counter-screen; shares compounds with EBNA-1 inh; Zta-ZRE DNA binding, Cy5 fluorescence polarization; inhibition, % at 11.1 µM; 830 tested, under 10 active;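 active means mean inhibition over triplicates above a set limit taken from the primary EBNA-1 screen, cut at about 37% in these data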;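 further: purified full length Zta protein with Cy5 labeled ZRE DNA probe; 0% = Zta with DMSO and 100% = wells lacking Zta protein; inhibitors lower polarization by freeing the labeled DNA probe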
caTPT1 confirm: TPT1 (C. albicans) inhibition, confirmation. 2,400 compounds, 74% hits. shares compounds with TPT1 inhibitor. inhibition, % at 5 µM. recombinant caTPT1, fluorescence polarization, RNase T1 coupled. AID 2149;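 active means inhibition above the primary screen limit, the mean inhibition of all tested compounds plus 3 SD, cut at about 25% in these data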
RNase T1 inh: blocks Aspergillus oryzae RNase T1, a TPT1 counter-screen; shares compounds with TPT1 inhibitor; RNase T1 cleavage, fluorescence polarization, 1536-well; inhibition, % at 5 µM; 2,400 compounds, 83% hits; AID 2153;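 active means inhibition above the solvent-only control well mean plus 3 SD, limit set per screening run, cut at about 23% in these data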;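 further: plate controls were DMSO wells with enzyme for no effect and wells without RNase T1 for full effect; inhibitors block cleavage so intact labeled substrate keeps polarization high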
Target sequence (P00651 whole entry, looked up): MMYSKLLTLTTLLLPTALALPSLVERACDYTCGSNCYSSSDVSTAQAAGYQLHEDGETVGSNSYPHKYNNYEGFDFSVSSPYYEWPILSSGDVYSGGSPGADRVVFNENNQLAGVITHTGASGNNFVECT
dFosB act-2: enhances mouse delta FosB homodimer binding to DNA; shares compounds with dFosB act-1; activation, % at 24.9 µM; purified delta FosB, TAMRA-CDK5 oligo fluorescence polarization; normalised: neutral wells 0, positive control 100; 2,400 tested, under 10 active;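 active means highest replicate activation at or above 34% and every replicate reaching that threshold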;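 further: higher polarization means more probe DNA bound by delta FosB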
Rpn11 confirm: Rpn11 inhibition confirmation, single concentration. shares compounds with Rpn11 inh. purified human 26S proteasome, Ub4-pepOG fluorescence polarization; proteasome pretreated with epoxomicin. inhibition, % at 20 µM. AID 602318. 1,900 compounds, 29% hits
MMP-2 inh: MMP-2 (human) inhibition counter-screen | shares compounds with Rpn11 inh | recombinant MMP-2, FRET peptide cleavage fluorescence | inhibition, % at 20 µM | 1,900 compounds, 4% hits | AID 602330;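 further: human MMP-2 activated beforehand with APMA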
Thrombin FP: thrombin (bovine) inhibition counter-screen. shares compounds with Rpn11 inh. bovine thrombin cleavage of Ub4-pepOG, fluorescence polarization. inhibition, % at 20 µM. 1,900 compounds, 13% hits. AID 602333;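 active means mean inhibition at least 40% at 20 µM, or signal 3 deviations below plate average, so some actives read negative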;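 further: plate controls were thrombin with DMSO for no effect and buffer wells lacking thrombin for full effect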
* = called active by the depositor; . = no result shown. In the library only some 4.5% were active in any assay of this set; here they are far more common. Unless noted, no stated cut-off is given here; in the data, active means inhibition above about 40%; inactive means the rest.

SMILES | Rpn11 inh | TPT1 inhibitor | EBNA-1 inh | dFosB act-1 | ZTA DNA inh | NR3A LBD binder | caTPT1 confirm | RNase T1 inh | others
Cn1c(/C(C#N)=C/c2ccc(-c3ccc(S(N)(=O)=O)cc3)o2)nc2ccccc21 | -72.0 | 118.5* | 39.9* | -12.8 | 7.1 | -8.1 | 120.2* | 120.9* | EBNA-1 confirm=38.4*;ZTA counter trip=13.8
CC(=O)c1ccc(NC(=O)c2cc(C)nc3ccccc23)cc1 | 4.8 | -2.3 | 9.9 | 0.2 | 8.8 | 0.5 | . | .
O=C(O)C(Cc1ccccc1)N1C(=O)c2ccccc2C1=O (stereo not given) | -2.8 | -3.6 | -4.3 | 2.1 | -7.2 | -1.1 | . | .
Cc1cccc(C)c1NC(=O)/C(C#N)=C/c1ccc(-c2ccc(C(=O)O)cc2)o1 | 13.8 | 0.8 | 8.4 | -5.7 | 2.8 | -0.7 | . | .
CSc1nsc(/C=C/Nc2ccc(F)cc2F)c1C#N | 54.6* | 54.1* | -2.5 | -9.5 | -6.8 | 0.6 | 72.1* | 89.0* | Rpn11 confirm=-19.6;MMP-2 inh=-12.6;Thrombin FP=-20.7
CCOC(=O)Cc1ccc2sc(-c3ccccc3)nc2c1 | 6.1 | 1.6 | -0.8 | -5.5 | 10.2 | 1.0 | . | .
Cc1ccc(S(=O)(=O)N/N=C/c2cccn2-c2ccc(Cl)cc2)cc1 | 3.2 | -0.8 | -0.4 | -0.9 | -14.0 | -3.4 | . | .
Nc1c(C(=O)NC2CC2)sc2nc3c(c(-c4ccco4)c12)CC/C3=C/c1ccco1 | -26.4 | 36.2* | 45.9* | -11.5 | 10.9 | 0.9 | 2.5 | 0.5 | EBNA-1 confirm=-1.8;ZTA counter trip=14.7
C=CCNC(=O)c1ccc(Cn2c(=S)[nH]c3cc4c(cc3c2=O)OCO4)cc1 | 148.1* | 6.5 | 32.9* | 34.1* | 4.0 | -5.6 | . | . | EBNA-1 confirm=0.4;ZTA counter trip=-0.4;dFosB act-2=3.9;Rpn11 confirm=154.1*;MMP-2 inh=40.6*;Thrombin FP=-17.7
C/C(=N/OC(=O)C1CC12CCC2)c1ccc(Br)cc1 (stereo not given) | -0.5 | -1.3 | -0.5 | -2.6 | -3.0 | 2.1 | . | .
COc1cc(NC(=O)C2Cc3ccccc3CN2S(C)(=O)=O)cc(OC)c1 (stereo not given) | -0.7 | -2.7 | 38.4* | 23.2* | -4.7 | -1.6 | . | . | EBNA-1 confirm=6.8;ZTA counter trip=6.8;dFosB act-2=-0.1
CCOC(=O)C1=C(COC(=O)/C=C/c2ccc(SC)cc2)NC(=O)NC1C (stereo not given) | -3.1 | -0.2 | 1.6 | 7.4 | -1.3 | 1.2 | . | .
O=C(Nc1ccc(S(=O)(=O)Nc2nccs2)cc1)c1ccc(N2C(=O)c3ccccc3C2=O)cc1 | 67.9* | 41.4* | 61.4* | 33.1* | -2.3 | 0.4 | 64.8* | 77.4* | EBNA-1 confirm=24.9;ZTA counter trip=30.9;dFosB act-2=-0.6;Rpn11 confirm=91.3*;MMP-2 inh=-28.9;Thrombin FP=46.0*
CO/C([O-])=N/c1c[n+](-c2ccc(Cl)cc2)no1 | 84.0* | -1.5 | 39.4* | -0.2 | 6.6 | -2.9 | . | . | EBNA-1 confirm=-5.6;ZTA counter trip=-5.9;Rpn11 confirm=-9.0;MMP-2 inh=23.2;Thrombin FP=-1.6
NC(=O)c1ccc(NC(=O)COC(=O)/C=C/c2cn(-c3ccccc3)nc2-c2cccnc2)cc1 | 50.4* | 46.8* | 6.3 | 13.9 | 11.9 | -3.5 | 51.6* | 65.7* | Rpn11 confirm=37.9;MMP-2 inh=-12.4;Thrombin FP=18.0
S=C(Nc1ccccc1)Nc1ccc(Br)cc1 | 5.1 | 3.7 | 5.3 | -1.6 | -8.7 | 4.2 | . | .
CN1C(=O)/C(=C/c2ccc(OCc3ccccc3F)cc2)N(C)C1=S | 0.5 | -2.3 | 3.8 | -1.9 | 17.3 | 0.2 | . | .
O=[N+]([O-])c1ccc(N/N=C/c2c[nH]c3ccccc23)cc1 | 115.3* | 125.0* | -20.0 | -0.5 | -3.8 | 29.6* | 105.6* | 108.5* | Rpn11 confirm=84.2*;MMP-2 inh=-16.5;Thrombin FP=58.8*
Cc1c(C(=O)Nc2ccc(S(=O)(=O)N3CCOCC3)cc2)cccc1[N+](=O)[O-] | 1.8 | -2.1 | -6.7 | 7.0 | -22.0 | 0.2 | . | .
Cc1ccc(F)cc1C(=O)N1CCCC(c2cc(C(=O)Nc3ccccc3Cl)no2)C1 (stereo not given) | -6.8 | . | . | . | . | . | . | .
O=[N+]([O-])c1ccc(S(=O)(=O)Nc2nc3ccccc3nc2Nc2ccccc2)cc1 | 9.2 | 5.9 | -10.5 | -8.9 | -3.2 | -7.1 | . | .
N#Cc1ccccc1OCC(=O)Nc1c(C(=O)C2CC2)oc2ccccc12 | 127.6* | -4.0 | 30.1* | 6.0 | 19.1 | 1.5 | . | . | EBNA-1 confirm=91.7*;ZTA counter trip=5.0;Rpn11 confirm=5.5;MMP-2 inh=-18.7;Thrombin FP=-5.5
Cc1ccc(-n2c(SCC(=O)Nc3nccs3)nc3c(c2=O)SCC3)cc1 | 1.7 | 2.5 | 39.1* | 38.2* | 23.1 | 2.2 | . | . | EBNA-1 confirm=38.4*;ZTA counter trip=-3.1;dFosB act-2=0.6
CCCn1c(NC(=O)CCS(=O)(=O)c2ccc(C)cc2)nc2ccccc21 | 23.3 | 46.3* | -4.2 | -10.3 | 4.3 | 0.3 | 58.5* | 67.7*
CCCCCCN1C=CC=C/C1=C/C=C(C#N)C#N | 45.7* | 62.1* | -2.9 | -0.3 | -10.7 | -7.4 | 80.2* | 88.5* | Rpn11 confirm=37.0;MMP-2 inh=14.8;Thrombin FP=52.1*
SMILES | Rpn11 inh | TPT1 inhibitor | EBNA-1 inh | dFosB act-1 | ZTA DNA inh | NR3A LBD binder | caTPT1 confirm | RNase T1 inh | others
CS(=O)(=O)N(CC(=O)N/N=C/c1cccc2c1OCCO2)c1ccccc1Br | -4.8 | 2.5 | -4.7 | -14.7 | -11.4 | 0.8 | . | .
CSc1nsc(/C=C/Nc2ccc(C(=O)O)cc2)c1C#N | 67.9* | 30.5* | 10.3 | -8.9 | 3.5 | -6.8 | 42.6* | 52.7* | Rpn11 confirm=53.2*;MMP-2 inh=-7.5;Thrombin FP=41.7*
CCCCOCCCNC(=S)Nc1ccc(S(=O)(=O)N2CCOCC2)cc1 | -3.4 | -3.8 | -1.7 | -6.2 | -9.9 | -2.1 | . | .
COc1ccc2c(/C=C/c3cc[n+](C)cc3)c[nH]c2c1 | 52.1* | 43.0* | 4.6 | 2.4 | 5.4 | 1.4 | 46.6* | 59.4* | Rpn11 confirm=67.9*;MMP-2 inh=-38.4;Thrombin FP=71.8*
CN(C)S(=O)(=O)Oc1cccc(C(=O)Nc2ccc([N+](=O)[O-])cc2)c1 | 3.0 | -4.2 | 7.6 | 3.4 | -5.7 | -5.6 | . | .
CN=C1SC(CC(=O)Nc2cccc(Cl)c2Cl)C(=O)N1C (stereo not given) | 3.5 | -0.3 | -8.3 | -1.0 | -2.7 | 5.9 | . | .
COc1cc(NC(=O)Nc2nc(C(N)C3CCCCC3)cs2)cc(OC)c1OC (stereo not given) | 4.6 | . | . | . | . | . | . | .
CC[n+]1ccc(/C=C/c2c[nH]c3ccccc23)cc1 | . | 63.6* | 42.4* | 1.5 | 10.3 | -1.6 | 60.1* | 67.0* | EBNA-1 confirm=5.2;ZTA counter trip=-0.6
O=C(N/N=C1\CCCc2c1[nH]c1ccc(Cl)cc21)c1ccncc1 | -9.0 | 1.3 | -10.7 | -10.1 | -9.4 | -12.0 | . | .
